# Data as given in the supplement of paper PMC10670038.
# Where a name gives a salt, the structure may show the parent alone. ± gives the standard deviation of the averaged measurements. Whole data set: some 2,000 compounds, median “relative cell viability vs DMSO, compound + 0.2 uM CuET” near 1, cut for the lowest 2% near 0.25. The sample as a whole holds a higher share of the lowest values than the screen did.
# Tested on: TE10
# Assay: relative cell viability vs DMSO, compound + 0.2 uM CuET (fraction); TE10 is an esophageal squamous carcinoma line; higher = less cytotoxic
# Conditions: 2 µM; co-treatment: CuET (bis(diethyldithiocarbamate)copper) 0.2 uM; 48 h
# Experimental: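 TE10 ESCC cells (1,000/well, 384-well plates) were treated with Selleck bioactive library compounds at 2 uM combined with 0.2 uM CuET (copper diethyldithiocarbamate) for 48 h. Viability was read by CellTiter-Glo and expressed relative to DMSO wells. Two technical replicates (A, B).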
row,Structure (SMILES),relative cell viability
1,CNCc1ccc(-c2[nH]c3cc(F)cc4c3c2CCNC4=O)cc1,1.3 ± 0.098
2,C=C(C)[C@@H]1CC[C@]2(C(=O)O)CC[C@]3(C)[C@H](CC[C@@H]4[C@@]5(C)CC[C@H](O)C(C)(C)[C@@H]5CC[C@]43C)[C@@H]12 [Betulinic acid],0.945 ± 0.13
3,CS(=O)(=O)Nc1ccc([N+](=O)[O-])cc1Oc1ccccc1 [Nimesulide],1.08 ± 0.044
4,O=[N+]([O-])c1ccc2c(c1)S(=O)(=O)C=C2 [Stattic],0.204 ± 0.018
5,CC(C)=CCCC(C)(OC1OC(COC2OCC(O)C(O)C2O)C(O)C(O)C1O)C1CCC2(C)C1C(O)CC1C3(C)CCC(OC4OC(CO)C(O)C(O)C4O)C(C)(C)C3CCC12C (stereo not given) [Gynostemma Extract],1.04 ± 0.076
6,COC(=O)CCSCc1ccc(-c2onc(C)c2NC(=O)OC(C)c2ccccc2Cl)cc1 (stereo not given),0.919 ± 0.024
7,CCCCN1CCCCC1C(=O)Nc1c(C)cccc1C (stereo not given) [Bupivacaine HCl],1.03 ± 0.16
8,CCN=C1N[C@@H]2[C@@H](O)[C@H](O)[C@@H](CO)O[C@@H]2S1 [Thiamet G],1.16 ± 0.065
9,COc1cc(C(=O)NS(=O)(=O)c2ccccc2C)ccc1Cc1cn(C)c2ccc(NC(=O)OC3CCCC3)cc12 [Zafirlukast],1.08 ± 0.019
10,CN1CCc2c(c3ccccc3n2Cc2ccc(C(=O)NO)cc2)C1 [Tubastatin A],1.375 ± 0.0024
11,Cn1cc(CNCC2CCN(c3ncc(C(=O)NO)cn3)CC2)c2ccccc21,0.171 ± 0.017
12,CN1CCc2c(c3ccccc3n2Cc2ccc(C(=O)NO)cc2)C1 [Tubastatin A HCl],0.979 ± 0.011
13,CCCCCCCCCCCCCCCC(=O)OCC(O)C1OC(=O)C(O)=C1O [L-Ascorbyl 6-palmitate],1.02 ± 0.04
14,C[C@@H]1[C@H](O)[C@@H](C)/C=C/C=C/C=C/C=C/C=C/C=C/C=C/[C@H](O[C@@H]2O[C@H](C)[C@@H](O)[C@H](N)[C@@H]2O)C[C@@H]2O[C@](O)(C[C@@H](O)C[C@@H](O)[C@H](O)CC[C@@H](O)C[C@@H](O)CC(=O)O[C@H]1C)C[C@H](O)[C@H]2C(=O)O [Amphotericin B],1.13 ± 0.11
15,COc1c/c(=C2\C=c3ccccc3=N2)[nH]/c1=C\c1[nH]c(C)cc1C [Obatoclax Mesylate (GX15-070)],0.354 ± 0.035
16,"Brc1ccc(C2CN3CCSC3=N2)cc1 (single isomer, unassigned; (-)) [(-)-p-Bromotetramisole Oxalate]",1.33 ± 0.11
17,Cc1cc(=O)oc2c(C=O)c(O)ccc12,1.24 ± 0.086
18,CN(NC(=O)CC(=O)NN(C)C(=S)c1ccccc1)C(=S)c1ccccc1 [Elesclomol (STA-4783)],0.0573 ± 0.0087
19,O=C(O)c1ccccc1 [Benzoic Acid],1.1 ± 0.072
20,O=C(O)CCNC(=O)c1ccccc1 [Betamipron],1.014 ± 0.0048
21,O=C(Nc1ccc2c(O)cc(S(=O)(=O)O)cc2c1)Nc1ccc2c(O)cc(S(=O)(=O)O)cc2c1,1.04 ± 0.058
22,COc1ccc(Oc2cc(C)c(-c3csc(NC(=O)c4ccncc4)n3)c(C)c2)cc1,0.89 ± 0.15
23,O=C(/C=C/c1ccc(O)c(O)c1)O[C@@H]1C[C@](O)(C(=O)O)C[C@@H](O)[C@H]1O [Chlorogenic Acid],1.1 ± 0.11
24,CC1(C)S[C@@H]2[C@H](NC(=O)[C@H](N)c3ccc(O)cc3)C(=O)N2[C@H]1C(=O)O [Amoxicillin Sodium],1.06 ± 0.069
25,CC1(C)S[C@@H]2[C@H](NC(=O)[C@H](N)c3ccc(O)cc3)C(=O)N2[C@H]1C(=O)O [Amoxicillin],0.42 ± 0.49
26,C=CC(=O)Nc1cccc(Nc2nc(Nc3ccc(OCCOC)cc3)ncc2F)c1,0.892 ± 0.11
27,O=S(=O)(c1ccccc1)N(CC(F)(F)F)c1ccc(C(O)(C(F)(F)F)C(F)(F)F)cc1,1 ± 0.084

row,Structure (SMILES),relative cell viability
1,CC(C)(O)C1CCC(C)(C2C(O)CC3(C)C4CC(OC5OC(CO)C(O)C(O)C5O)C5C(C)(C)C(OC6OCC(O)C(O)C6O)CCC56CC46CCC23C)O1 (stereo not given) [Astragaloside A],1.15 ± 0.069
2,O=C(/C=C/c1ccc(CN(CCO)CCc2c[nH]c3ccccc23)cc1)NO [LAQ824 (Dacinostat)],0.145 ± 0.0072
3,OCc1c[nH]c2ccccc12 [Indole-3-carbinol],1.1 ± 0.11
4,O=C(O)CCCc1c[nH]c2ccccc12 [3-Indolebutyric acid (IBA)],1.12 ± 0.072
5,CC1(C)CCCC2(C)C1CCC1(C)OC(=O)CC12 (stereo not given) [Sclareolide],1.05 ± 0.085
6,O=S(=O)(NCCNCC=Cc1ccc(Br)cc1)c1cccc2cnccc12,1.12 ± 0.058
7,CCN(CC)C(=S)SSC(=S)N(CC)CC [Disulfiram],0.0338 ± 0.0054
8,Cn1cc(-c2[nH]c3cc(NC(=O)[C@H](N)C4CCCCC4)cc4c3c2C=NNC4=O)cn1,0.702 ± 0.016
9,NC(=O)C1CCCc2c1[nH]c1ccc(Cl)cc21 (stereo not given) [EX 527 (Selisistat)],1.15 ± 0.033
10,CC(C)c1cc2c(N3CCN(C4=NCC(C)(C)S4)CC3)ncnc2s1 [MI-3 (Menin-MLL Inhibitor)],0.972 ± 0.023
11,CC1=CC(=O)c2ccccc2C1=O [Menadione],0.671 ± 0.13
12,CC1(C)CCC2=C(O1)c1ccccc1C(=O)C2=O [Beta-Lapachone],0.246 ± 0.051
13,C=CC(=O)Nc1cc(Nc2nccc(-c3c[nH]c4ccccc34)n2)c(OC)cc1N(C)CCN(C)C,0.476 ± 0.0093
14,Cc1ccc(-n2[nH]c(C)c(N=Nc3cccc(-c4cccc(C(=O)O)c4)c3O)c2=O)cc1C [Eltrombopag],1.04 ± 0.1
15,Cc1ccc(-n2[nH]c(C)c(N=Nc3cccc(-c4cccc(C(=O)O)c4)c3O)c2=O)cc1C [Eltrombopag Olamine],1.145 ± 0.0091
16,OC(CC1c2ccccc2-c2cncn21)C1CCCCC1 (stereo not given),1.13 ± 0.055
17,C#Cc1cccc(Nc2ncnc3cc(OCCOC)c(OCCO)cc23)c1,1.02 ± 0.013
18,C#Cc1cccc(Nc2ncnc3cc(OCCOC)c(OCCOC)cc23)c1 [Erlotinib],0.996 ± 0.091
19,C#Cc1cccc(Nc2ncnc3cc(OCCOC)c(OCCOC)cc23)c1 [Erlotinib HCl (OSI-744)],1.18 ± 0.1
20,C#Cc1cccc(Nc2ncnc3cc(OC)c(OCCCCCCC(=O)NO)cc23)c1,0.182 ± 0.024
21,CN(C)C(=O)c1ccc(S(=O)(=O)c2ccc(NC(=O)C(C)(O)C(F)(F)F)c(Cl)c2)cc1 (stereo not given),1.2 ± 0.14
22,CCc1cnn2c(NCc3ccc[n+]([O-])c3)cc(N3CCCC[C@H]3CCO)nc12,0.842 ± 0.12
23,COCC[n+]1c2c(n(Cc3cnccn3)c1C)C(=O)c1ccccc1C2=O [YM155 (Sepantronium Bromide)],0.111 ± 0.0058
24,CCCCCCCCCCCCCCCc1cccc(O)c1C(=O)O [Anacardic Acid],1.26 ± 0.019
25,CC1(C)Cc2c(-c3ccccc3)c(-c3ccc(Cl)cc3)c(CC(=O)O)n2C1 [Licofelone],1.17 ± 0.023
26,N#Cc1ccc2[nH]c(O)c(-c3ccc(CN4CCOCC4)cn3)c2c1,1.4 ± 0.13
27,Cc1nc2ccc(-n3ncc(C(=O)c4cc5ccccc5[nH]4)c3N)cc2[nH]1,0.987 ± 0.053

row,Structure (SMILES),relative cell viability
1,CN(C)C(=S)NN=C(c1ccccn1)c1ccccn1,0.943 ± 0.047
2,Clc1ccc(NN=C(c2ccccc2)c2ccccn2)nc1,0.03199 ± 0.00018
3,O=C(Nc1cccc(Cl)c1)c1ccccn1,1.24 ± 0.1
4,CC(=O)N[C@@H](CC(C)C)C(=O)N[C@@H](CC(C)C)C(=O)N[C@H](C=O)CCCNC(=N)N [Leupeptin Hemisulfate],1.16 ± 0.025
5,N#CC(=Cc1ccc(-c2cc(Cl)ccc2Cl)o1)C(=O)Nc1cccc2ncccc12,1.06 ± 0.03
6,COc1cc(C=CC(=O)N2CCC=CC2=O)cc(OC)c1OC [Piperlongumine],0.392 ± 0.035
7,CC(NC(=O)Cc1cc(F)cc(F)c1)C(=O)NC1C(=O)N(C)c2ccccc2-c2ccccc21 (stereo not given),0.97 ± 0.13
8,CC1=NN(c2ccc(C(=O)O)cc2)C(=O)C1=Cc1ccc(-c2cc(C)c(C)cc2[N+](=O)[O-])o1,0.872 ± 0.091
9,Cc1nc(-c2cn3c(n2)-c2ccc(-c4cnn(C(C)(C)C(N)=O)c4)cc2OCC3)n(C(C)C)n1,0.675 ± 0.072
10,OCc1ccc(-c2ccc(-c3ccc(CO)s3)o2)s1,0.225 ± 0.01
11,CC(=O)OCC(=O)[C@@]12N=C(C)O[C@@H]1C[C@H]1[C@@H]3CCC4=CC(=O)C=C[C@]4(C)[C@H]3[C@@H](O)C[C@@]12C [Deflazacort],1.03 ± 0.012
12,CCOc1nc2cccc(C(=O)O)c2n1Cc1ccc(-c2ccccc2-c2nnn[nH]2)cc1 [Candesartan],1.06 ± 0.031
13,CN(C)Cc1cccc(N=C(c2ccccc2)c2c(O)[nH]c3cc(C(N)=O)ccc23)c1,0.952 ± 0.014
14,Cc1[nH]c2ccccc2c1C1=C(NCCc2ccc(F)cc2)C(=O)N(C)C1=O,1.17 ± 0.023
15,Cc1[nH]c2ccccc2c1CCNC(=O)c1cccs1,1.01 ± 0.15
16,Cc1[nH]c2ccccc2c1CCNCc1ccc(/C=C/C(=O)NO)cc1 [Panobinostat (LBH589)],0.151 ± 0.0045
17,COc1c(O)cc2c(c1O)[C@@H]1O[C@H](CO)[C@@H](O)[C@H](O)[C@H]1OC2=O [Bergenin],1.18 ± 0.021
18,CN1CCC(NC(=O)c2cc(-c3c(O)cc(O)cc3Oc3ccc([N+](=O)[O-])cc3)on2)CC1,0.6427 ± 0.0019
19,NC1CC1c1ccc(-c2cccc(O)c2)cc1 (stereo not given),1.13 ± 0.036
20,O=C(C=Cc1ccccc1)NC(NC(=S)Nc1ccc(Cl)cc1)C(Cl)(Cl)Cl (stereo not given),0.908 ± 0.014
21,Cn1cc(/C=C/C(=O)c2cccc(F)c2)cc1/C=C/C(=O)NO,0.872 ± 0.12
22,O=C(/C=C/c1cccc(S(=O)(=O)Nc2ccccc2)c1)NO [Belinostat (PXD101)],0.195 ± 0.017
23,COC1C(O)CC(=O)OC(C)CC=CC=CC(OC2CCC(N(C)C)C(C)O2)C(C)CC(CC=O)C1OC1OC(C)C(OC2CC(C)(O)C(O)C(C)O2)C(N(C)C)C1O (stereo not given) [Spiramycin],1.11 ± 0.0071
24,COC(=O)CC(NC(=O)C(C)NC(=O)C(NC(=O)OCc1ccccc1)C(C)C)C(=O)CF (stereo not given),1.3 ± 0.057
25,CCCCc1nc2cc(/C=C/C(=O)NO)ccc2n1CCN(CC)CC [Pracinostat (SB939)],0.2435 ± 0.00015
26,CN(C)Cc1ccc(S(=O)(=O)n2ccc(/C=C/C(=O)NO)c2)cc1 [Resminostat],0.848 ± 0.19
